MCF10A rerep: DNA re-replication induction in MCF 10a cells; MCF 10A DNA re-replication, Hoechst nuclear intensity, 48 h; Potency, µM (top dose mostly 46.1 µM), for the others: top-dose activity, positive = re-replication, most hits filed as activators; 2.9% of 350,000 active; AID 624296; further: potency means the concentration at half of the fitted maximal effect; % of control where 0% means no effect; nearly all actives have a fitted effect of over 50% in size
IL-1B inflam inh: inhibitors of inflammasome signaling (IL-1 beta secretion) | 4.7% of 360,000 active | activity change, % at 57.5 µM | AID 743279 | THP-1 LPS/ATP IL-1B secretion, AlphaLISA, 16 h; active compounds read low; in the data active means activity change below about -50%; inconclusive means mostly about -30% to -49%; further: on the % scale 0 is the no-effect control and ±100 the full control effect
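Secreted IL-1B measured by AlphaLISA bead assay after 16 h compound exposure of THP-1 cells; compounds (final up to 57.5 uM) added 1 h before LPS (250 ng/mL) and ATP (1.25 mM) stimulation; lower signal means less secretion.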
SW480 rerep: DNA re-replication induction in SW480 cells | SW480 DNA re-replication, Hoechst DNA content imaging, 48 h | Potency, µM (top dose mostly 46.1 µM), inactives show at the top dose re-replication activation, usual class: activators | 1.8% of 340,000 active; further: potency means the concentration at half of the fitted maximal effect; % of control where 0% means no effect; nearly all actives have a fitted effect of over 55% in size
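Hoechst fluorescence of nuclei (405 nm excitation, 500-530 nm emission) measured by plate-scanning imager after 48 hr compound exposure at 37 C; re-replication scored as increased number of nuclei with elevated intensity.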
Vif-A3F inh: Vif-A3F binding inhibition | HeLa A3F-eYFP + Vif (tagged APOBEC3F with the HIV-1 protein that degrades it), YFP fluorescence increase | Potency, µM (highest dose often 46.1 µM), for inactives: at the highest dose activity, negative = active | 0.2% of 390,000 active | AID 602313; further: potency means the concentration at half of the fitted maximal effect; % of control where 0% means no effect; nearly all actives have a fitted effect of over 65% in size
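Fluorescence increase (Ex 488/Em 500-530) after overnight compound treatment at 37 deg C flags inhibition of Vif-driven A3F-eYFP loss in stable HeLa A3F-eYFP/Vif cells seeded overnight beforehand.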
Giardia killer: Giardia lamblia killing | activity change, % at 7.66 µM, hits read low | 0.15% of 340,000 active | Giardia lamblia trophozoite viability; in the data active means activity change below about -80%; inconclusive means between about -30% and that limit;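 further: parasites exposed to compound for two days anaerobically before the ATP read; on the % scale 0 is the no-effect control and ±100 the full control effect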
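Killing of trophozoites was scored by loss of ATP luminescence after a 48 hrs anaerobic exposure to compounds at 37 deg C, using 100 cells per well.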
Vif-APOBEC3G blk: Vif-A3G binding inhibition; Q9HC16; HeLa A3G-eYFP + Vif (tagged APOBEC3G with the HIV-1 protein that degrades it), YFP fluorescence, overnight; Potency, µM (highest dose often 46.1 µM), without a hit: at the highest dose activity, negative = active, hits mostly inhibitors; 0.076% of 410,000 active; AID 602310; further: potency means the concentration at half of the fitted maximal effect; on the % scale 0 is the no-effect control and ±100 the full control effect; nearly all actives have a fitted effect of over 60% in size
Target sequence (Q9HC16 whole entry, looked up): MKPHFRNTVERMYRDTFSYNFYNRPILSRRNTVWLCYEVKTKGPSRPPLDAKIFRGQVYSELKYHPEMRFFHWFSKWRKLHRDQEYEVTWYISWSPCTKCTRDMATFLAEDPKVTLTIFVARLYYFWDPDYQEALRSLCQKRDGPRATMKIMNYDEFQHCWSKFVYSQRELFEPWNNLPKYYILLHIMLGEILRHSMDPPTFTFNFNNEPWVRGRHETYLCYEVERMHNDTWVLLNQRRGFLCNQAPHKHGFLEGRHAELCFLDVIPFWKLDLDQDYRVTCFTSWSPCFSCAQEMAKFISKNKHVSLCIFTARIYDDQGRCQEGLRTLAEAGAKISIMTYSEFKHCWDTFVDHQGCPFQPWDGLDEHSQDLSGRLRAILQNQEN
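Read-out is eYFP fluorescence (Ex 488/Em 500-530) from Vif-expressing HeLa A3G-eYFP cells; more signal means A3G escaped Vif-mediated degradation. Cells plated overnight, compound pinned in, incubated overnight at 37 deg C.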
An asterisk follows results filed as active; ? = inconclusive; · = not tested or not shown. Compounds with a hit are over-represented: about 6.9% of the library has one in this group of screens. Unless noted, the call rests on the fitted dose curve; in most records, active means well fitted curve in the direction sought with a large enough effect; inconclusive means small, poorly fitted or top-dose-only effect, or another doubt; inactive means no such curve, though single readings can be large; an effect the other way counts as inactive or inconclusive.

SMILES	MCF10A rerep	IL-1B inflam inh	SW480 rerep	Vif-A3F inh	Giardia killer	Vif-APOBEC3G blk
Cc1ccc(-n2nc3ccc(NC(=O)c4cccc([N+](=O)[O-])c4C)cc3n2)cc1	13µM*	35	?	-10%	-1	0%
CN(C)CCCN(C(=O)CCc1ccccc1)c1nc2c(F)cccc2s1	2%	?	20%	1%	-9	0%
CCC12CCC3c4ccc(O)cc4CCC3C1CC(O)C2O (configuration not stated)	18µM*	0	?	-8%	2	?
COC(=O)c1ccc(Nc2c([N+](=O)[O-])c(=O)oc3ccccc23)cc1	16%	-78*	-3%	-14%	-6	-6%
CCOc1ccccc1Nc1ccnc2cc(Cl)ccc12	?	-88*	?	?	26	-22%
O=C(NNC(=O)C(c1ccccc1)c1ccccc1)c1ccccn1	?	-68*	4.1µM*	-12%	1	-11%
O=C(C(=O)c1cc(Br)ccc1O)c1cc(Br)ccc1O	2.6µM*	-84*	?	-4%	0	-16%
CC(=O)N1CCN(c2nnc(-c3ccc(C)cc3)c3ccccc23)CC1	9%	-22	-8%	0%	13	-4%
CC(C)CC1N=C2c3ccccc3N=C(SCC(=O)NCCc3ccc(Cl)cc3)N2C1=O (configuration not stated)	·	·	·	-5%	·	3%
O=C(Nc1ccc(N2CCOCC2)c(Cl)c1)c1ccc(Cl)cc1	18%	-55*	-4%	1%	2	-7%
COc1ccc2c(c1)-c1c(ssc1=S)C(C)(C)N2	12µM*	-77*	-4%	-1%	4	1%
O=C(Nc1cc(S(=O)(=O)Nc2ccc(Cl)cc2)ccc1O)c1ccc(S(=O)(=O)N2CCCCCC2)cc1	?	-1	14%	?	-4	-18%
COC(=O)C(NS(=O)(=O)CCl)C(C)C (configuration not stated)	·	·	·	·	14	0%
CC(=O)Nc1ccc(N/C=C/C(=O)c2ccc(C)o2)cc1	23µM*	-26	0%	1%	-8	-1%
CC(C)(C)C(=O)NC(=S)Nc1ccc(Cc2ccncc2)cc1	11%	-65*	-8%	0%	-21	2%
CCN1CCN(Cc2ccc(NC(=O)c3ccc(C)c(NC(=O)c4c[nH]c5cc(C(F)(F)F)ccc5c4=O)c3)cc2C(F)(F)F)CC1	12µM*	-105*	1.8µM*	0%	-24	-19%
CCC(=O)N1CCN(c2ccccc2NC(=O)COc2cc(C)ccc2C(C)C)CC1	-4%	-95*	1%	-3%	9	1%
CCC(=O)Nc1nnc(-c2cccs2)s1	-8%	25	2%	4%	-13	0%
CN(CC(=O)Nc1ccc2c(c1)OCO2)CC(=O)Nc1ccc(F)c(F)c1F	9%	0	-10%	3%	-6	-5%
O=C(Nc1ccc(C(F)(F)F)cc1)c1cc(-c2cccnc2)nc2ccc(Br)cc12	5.2µM*	63	?	4%	8	-4%
N#Cc1nc(-c2ccc(Cl)cc2)oc1NCc1ccco1	15µM*	-24	-5%	-7%	17	0%
CCOC(=O)Cn1c(=O)n(CC2CCCO2)c2nc(-c3c(F)cccc3Cl)nc(C(N)=O)c21 (configuration not stated)	·	·	·	2%	·	0%
Cc1ccc(NS(=O)(=O)c2cc([N+](=O)[O-])ccc2NNC(=S)Nc2cc(C)ccc2C)c(C)c1	?	-67*	?	-1%	-11	-9%
Cc1ccc(S(=O)(=O)N(C)c2ccc(C(=O)NCC(c3ccco3)N(C)C)cc2)cc1 (configuration not stated)	9.2µM*	12	-1%	-8%	10	2%
c1ccc2nccnc2c1	·	·	·	·	·	-24%
SMILES	MCF10A rerep	IL-1B inflam inh	SW480 rerep	Vif-A3F inh	Giardia killer	Vif-APOBEC3G blk
CN(C)CCNC(=O)c1ccc(Cn2c(=O)c3cccn3c3cccnc32)cc1	·	·	·	0%	·	-2%
Cc1ccc(-c2c(CN3CCN(c4cccc(C)c4)C(C)C3)csc2C)cc1 (configuration not stated)	·	·	·	13%	·	7%
COc1ccccc1NC(=O)C1=C(C)Nc2ncnn2C1c1ccc[nH]1 (configuration not stated)	·	·	·	-6%	·	-2%
O=C(O)Cc1sc(NC2CCCCC2)nc1-c1ccc(Cl)cc1	?	9	21%	25µM*	9	-27%
N#Cc1cccnc1N1CCN(C(=O)c2cccs2)CC1	4%	-5	-6%	2%	4	2%
CN(C)Cc1cc(C(C)(C)c2cc(CN(C)C)c(O)c(CN(C)C)c2)cc(CN(C)C)c1O	9%	-62*	5%	0%	4	-1%
COc1ccc(CN(Cc2ccccc2)C(=O)COC(C)=O)cc1COc1ccc(NC(C)=O)cc1	·	·	·	·	-6	·
O=C(/C=C/c1ccc([N+](=O)[O-])cc1)N1CCN(Cc2ccccc2)CC1	-14%	-10	-3%	-7%	3	0%
CC1=C(C(=O)OCc2ccccc2)N2C(=O)[C@@H](NC(=O)OCc3ccccc3)[C@H]2SC1	·	·	·	·	·	2%
O=C1NC(=Nc2cccnc2)S/C1=C/c1ccc(F)cc1	7.3µM*	13	?	-4%	3	-6%
CN1C(=O)c2cccc3c(S(=O)(=O)Nc4cccc(C(=O)O)c4)ccc1c23	·	·	·	3%	·	2%
O=[N+]([O-])c1ccc(/C=C2\CCC(C3=CCCC3)=C2N2CCOCC2)cc1	23µM*	?	?	-9%	-3	-1%
O=C(CN1CC[n+]2c(-c3cccs3)csc21)c1ccc(Br)cc1	?	?	17%	2%	-1	0%
CCOc1cc(/C=N/N=C(/N)c2nonc2N)cc(Br)c1OCc1ccc(Cl)cc1	?	-11	?	?	2	-16%
O=C(NCCc1csc(-c2ccc(F)cc2)n1)C(=O)Nc1ccc(Cl)cc1	·	·	·	-1%	·	0%
COc1cc(CN2CCC(C(=O)NC(c3ccc(-c4ccccc4)cc3)c3cnccn3)CC2)cc(OC)c1 (configuration not stated)	·	-53*	·	·	·	-21%
CC1CCCCC12NC(=O)N(CC(=O)Nc1ccc(Cl)c(S(=O)(=O)N3CCOCC3)c1)C2=O (configuration not stated)	17%	24	-3%	-4%	-13	-3%
CN(C)S(=O)(=O)c1cccc(-n2sc3ccccc3c2=O)c1	?	-105*	?	0%	-5	-1%
Cc1cccn2c(=O)c(/C=C(\C#N)c3nc4ccccc4n3C)c(Oc3ccc(Br)cc3)nc12	·	·	·	?	·	-3%
Cc1c(Cl)cccc1NC(=S)NC1CCN(Cc2ccccc2)CC1	12%	-73*	0%	-2%	15	0%
C=CCOc1ccccc1CNc1ccccc1C	?	4	8.2µM*	-10%	17	-11%
COc1ccc2[nH]c(C)c(CCN(Cc3cccs3)C(=S)Nc3ccc(F)cc3)c2c1	19%	-28	0%	-2%	4	-2%
COc1ccc(CNC(=O)CCSCc2cccc(Cl)c2)cc1	-2%	-4	1%	-13%	-4	0%
CC(C)N1CCN(Cc2ccc(OC3CCCC3)cc2)CC1CCO (configuration not stated)	4.6µM*	10	3%	-1%	9	4%

Screening results: PubChem, National Center for Advancing Translational Sciences (NCATS)
